# Data as given in the supplement of paper PMC10498489.
# The campaign covered roughly 2,300 compounds. About 330 (14%) showed activity.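 How the source made its calls: active = median modified Z-score above 1.96; inactive = 1.96 or below.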 A selection follows.
# System: HepG2 Srxn1-GFP reporter cells (+30 nM CDDO-Me)
# Test: Srxn1-GFP intensity median modified Z-score relative to plate median; higher = stronger NRF2 / oxidative stress reporter activation, active = hit call of the paper
# Conditions: 10 µM; exposure time: 24h
# Summary of the method: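 HepG2 Srxn1-GFP BAC reporter cells were seeded at 20,000 per well in 96-well plates and co-exposed for 24 h to compound at 10 μM and an NRF2 activator at 30 nM, with DMSO at ≤0.1%, in three replicate plates. Cells were fixed with formaldehyde, stained with Hoechst and imaged by confocal microscopy, and cytoplasmic GFP was measured per cell, with images holding under 100 cells discarded. The reported value is the median over replicates of each plate's modified Z-score of GFP intensity. For this score, scaling used 1.4826 × median absolute deviation.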
row,Compound,Srxn1-GFP intensity median modified Z-score
1,Nc1ccc(S(=O)(=O)N=c2nccc[nH]2)cc1 [euspeclibcmpd274],-0.479 (inactive)
2,CC(C)CCCC(C)C1CCC2C3CC[C@H]4CC(=O)CC[C@]4(C)C3CC[C@]12C (stereo partly drawn) [euspeclibcmpd1405],-0.338 (inactive)
3,CC1(OC(=O)C=Cc2ccccc2)CC(O)C2(O)C=COC(OC3OC(CO)C(O)C(O)C3O)C12 (stereo not drawn) [euspeclibcmpd1930],0.27 (inactive)
4,CCC(C)C(=O)O[C@H]1C[C@@H](C)C=C2C=C[C@H](C)[C@H](CC[C@@H]3C[C@@H](O)CC(=O)O3)[C@H]21 (stereo partly drawn) [euspeclibcmpd875],-0.147 (inactive)
5,CC(=O)O[C@@H]1CC2C(C)(C)C(=O)C3OC3[C@]2(C)C2CC[C@@]3(C)[C@H](c4ccoc4)OC(=O)C4OC43[C@@]21C (stereo partly drawn) [euspeclibcmpd1644],5.41 (active)
6,CC(=O)Oc1ccccc1C(=O)O [euspeclibcmpd28],61 (active)
7,Clc1ccc(C(Cn2ccnc2)OCc2ccsc2Cl)c(Cl)c1 (stereo not drawn) [euspeclibcmpd1174],15.7 (active)
8,O=C(O[C@@H]1Cc2c(O)cc(O)cc2O[C@@H]1c1cc(O)c(O)c(O)c1-c1c([C@H]2Oc3cc(O)cc(O)c3C[C@H]2OC(=O)c2cc(O)c(O)c(O)c2)cc(O)c(O)c1O)c1cc(O)c(O)c(O)c1 [euspeclibcmpd2312],-0.214 (inactive)
9,O=C1CCc2ccc(OCCCCN3CCN(c4cccc(Cl)c4Cl)CC3)cc2N1 [euspeclibcmpd879],0.292 (inactive)
10,O=C1[O][Bi]([OH])[O]c2ccccc21 [euspeclibcmpd2458],0.155 (inactive)
11,CN1CCC(=C2c3ccccc3Sc3ccccc32)CC1 [euspeclibcmpd1250],0.25 (inactive)
12,Cc1ccc2c(Cl)cc(Cl)c(O)c2n1 [euspeclibcmpd1014],-0.191 (inactive)
13,CN(C)CCOc1ccc(/C(=C(/CCCl)c2ccccc2)c2ccccc2)cc1 [euspeclibcmpd946],93.7 (active)
14,CC1(C)C2CC[C@]3(C)C(C(=O)C=C4C5C[C@@](C)(C(=O)O)CC[C@]5(C)CC[C@]43C)[C@@]2(C)CC[C@@H]1OC(=O)CCC(=O)O (stereo partly drawn) [euspeclibcmpd2080],-0.0685 (inactive)
15,COC(=O)[C@@]1(C)CCC[C@]2(C)c3ccc(O)c(C(C)C)c3CCC12 (stereo partly drawn) [euspeclibcmpd1676],1.46 (inactive)
16,COc1cc2c(cc1OC)C1(O)C(=O)c3ccc(O)c(C(=O)O)c3OC1CO2 (stereo not drawn) [euspeclibcmpd1511],-0.131 (inactive)
17,NCCSSCCN [euspeclibcmpd2395],-0.505 (inactive)
18,Clc1ccc(CON=C(Cn2ccnc2)c2ccc(Cl)cc2Cl)c(Cl)c1 [euspeclibcmpd747],-0.564 (inactive)
